Test results as given in PubChem BioAssay AID1259417 (TB Discovery Research, Infectious Disease Research Institute, 2018).
About 760 (69%) of roughly 1,100 compounds were called active. How the calls were made is not given here. The set was probably picked from earlier hits. The list shows a part of the results.

Assay: M. tuberculosis growth inhibition, HTS (AID 1259417);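 further: bacteria grown with compound for 5 days at 37 °C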
Details: stronger effect = higher value, concentration not given here
[1] = M. tuberculosis DsRed fluorescence growth inhibition
[2] = M. tuberculosis growth inhibition

Compound: O=C(CC12CC3CC(CC(C3)C1)C2)Nc1ccc(Br)cc1
- inhibition [1]: 50.7% (active)
- inhibition [2]: 17.6%

Compound: CC(C)(C)c1cc(Cl)c(O)c(NC(=S)NC(=O)c2cccc3ccccc23)c1
- inhibition [1]: 80.4% (active)
- inhibition [2]: 78.3%

Compound: COC(=O)c1c(NC(=O)c2c(F)cccc2F)sc2c1CCC(C(C)(C)C)C2 (centres undefined)
- inhibition [1]: 0.929% (inactive)
- inhibition [2]: -6.55%

Compound: OCCOCCNc1nc(Nc2cccc(F)c2)nc2c1cnn2-c1ccccc1
- inhibition [1]: -4.23% (inactive)
- inhibition [2]: 4.68%

Compound: C=CCOC(=O)COc1ccc2c(-c3cc4ccccc4oc3=O)cc(=O)oc2c1
- inhibition [1]: 37.7% (active)
- inhibition [2]: 60.7%

Compound: Oc1ccc(Br)cc1-c1nc(-c2cccs2)c(-c2cccs2)[nH]1
- inhibition [1]: 1.19% (inactive)
- inhibition [2]: -11.5%

Compound: Cc1cccc(OCCCn2cnc3cc(C)c(C)cc32)c1
- inhibition [1]: 88% (active)
- inhibition [2]: 97.5%

Compound: Cc1cccc(Nc2nc(-c3ccccn3)cs2)n1
- inhibition [1]: 91.2% (active)
- inhibition [2]: 97.6%

Compound: CCn1ccnc1CN(C)Cc1cn(-c2cccc(C)c2)nc1-c1cccc(F)c1
- inhibition [1]: 18.2% (inactive)
- inhibition [2]: 15.5%

Compound: COC(=O)CSc1nc(N)c2c3c(sc2n1)CCCC3
- inhibition [1]: 44.7% (active)
- inhibition [2]: 75%

Compound: Cc1cccc(NC(=O)c2cc(-c3cccs3)nc3ccccc23)n1
- inhibition [1]: 8.52% (inactive)
- inhibition [2]: 22.7%

Compound: COC(=O)CSc1nc(-c2ccccc2)c2c(c1C#N)CCCC2
- inhibition [1]: -3.83% (inactive)
- inhibition [2]: -16.2%

Compound: O=C(Oc1ccccc1)c1ccc(S(=O)(=O)N2CCCCC2)cc1
- inhibition [1]: 12% (active)
- inhibition [2]: 46.3%

Compound: CCOC(=O)CSc1nnc(-c2ccc(OC)cc2OC)o1
- inhibition [1]: 42.1% (active)
- inhibition [2]: 70.4%

Compound: Cc1ccc(-c2nnc3sc(CCc4ccccc4)nn23)cc1
- inhibition [1]: 100% (active)
- inhibition [2]: 100%

Compound: Cc1oc2c(c1C(=O)Nc1cccc3ccccc13)CCCC2
- inhibition [1]: 13.4% (inactive)
- inhibition [2]: 21.7%

Compound: O=C(Oc1ccccc1)c1cccc2cccnc12
- inhibition [1]: 99.7% (active)
- inhibition [2]: 101%

Compound: COc1ccc(CCNc2cc(C)nc3c(-c4ccccc4)c(C)nn23)cc1OC
- inhibition [1]: 98.5% (active)
- inhibition [2]: 98.9%

Compound: CC1CCN(C(=S)NC(=O)c2ccc(Cl)cc2)CC1
- inhibition [1]: 24.6% (active)
- inhibition [2]: 49.7%

Compound: Cc1ccc(C)c(-c2nnc(NC(=O)C3=COCCO3)o2)c1
- inhibition [1]: -4.83% (inactive)
- inhibition [2]: -2.72%

Compound: O=C(NC(=S)N1CCCC1)c1ccc(-c2ccccc2)cc1
- inhibition [1]: 44.2% (active)
- inhibition [2]: 47%

Compound: COc1ccc(N2CCN(Cc3nc(N)nc(Nc4ccc(C)c(Cl)c4)n3)CC2)cc1
- inhibition [1]: 27.3% (active)
- inhibition [2]: 55.4%

Compound: Cc1ccc(-c2nc(NC(=O)CO)cs2)cc1
- inhibition [1]: 99.1% (active)
- inhibition [2]: 100%

Compound: CC1=NN(c2nc(-c3ccc(Cl)cc3)cs2)C(=O)C1C (centres undefined)
- inhibition [1]: 4.11% (inactive)
- inhibition [2]: 7.17%

Compound: Cc1ccc(C2CC(C(F)(F)F)n3nc(C(=O)NCc4ccco4)cc3N2)cc1 (centres undefined)
- inhibition [1]: 80% (active)
- inhibition [2]: 76.1%

Compound: COc1ccc(Cc2nn3c(-c4ccccc4)nnc3s2)cc1
- inhibition [1]: 100% (active)
- inhibition [2]: 100%

Compound: COc1cccc(C(=O)NC(=S)Nc2ccc(N3CCN(C(=O)c4cccs4)CC3)c(Cl)c2)c1
- inhibition [1]: 62% (active)
- inhibition [2]: 11.5%

Compound: Cc1ccc(C)c(C(=O)Nc2nnc(-c3cc(C)ccc3C)o2)c1
- inhibition [1]: 87.9% (active)
- inhibition [2]: 74.7%

Compound: Oc1ccc(-c2nc3cc4ccccc4cc3nc2-c2ccccc2)cc1
- inhibition [1]: 19.6% (active)
- inhibition [2]: 37.8%

Compound: CC(C)(C)c1ccc(OCCn2c(N)nc3ccccc32)cc1
- inhibition [1]: 70.4% (active)
- inhibition [2]: 90.4%

Compound: CCOC(=O)c1c(NC(=O)c2c(F)c(F)c(F)c(F)c2F)sc(C(N)=O)c1C
- inhibition [1]: 98.6% (active)
- inhibition [2]: 99.4%

Compound: O=C(C=Cc1cccc(C(F)(F)F)c1)Nc1cccc(C(F)(F)F)c1
- inhibition [1]: 25.5% (inactive)
- inhibition [2]: 6.54%

Compound: O=C(CSc1nnc(-c2cccs2)o1)OC1CCCCC1
- inhibition [1]: 28.2% (active)
- inhibition [2]: 52.1%

Compound: Oc1cccc2ccc(C=Cc3cccc(F)c3)nc12
- inhibition [1]: 98.8% (active)
- inhibition [2]: 99.7%

Compound: CCCC(=O)Nc1nnc(-c2cc(C)ccc2C)o1
- inhibition [1]: 10.9% (active)
- inhibition [2]: 48.8%

Compound: COC(=O)c1ccc(COC(=O)c2ccccc2Cl)cc1
- inhibition [1]: 0.593% (inactive)
- inhibition [2]: 15.3%

Compound: COc1ccc(C(=O)Nc2nnc(C3=COCCO3)o2)cc1
- inhibition [1]: -1.74% (inactive)
- inhibition [2]: -16.2%

Compound: Cc1ccc(-c2nnc(N3CCN(C(=O)c4ccco4)CC3)c3ccccc23)cc1
- inhibition [1]: 3.3% (inactive)
- inhibition [2]: -1.04%

Compound: O=C(CSc1n[nH]c(-c2ccc(Cl)cc2)n1)Nc1ccc(F)c(Cl)c1
- inhibition [1]: -0.872% (inactive)
- inhibition [2]: -10.5%

Compound: CN1CCN(c2cc(-c3ccccc3)nc3c(C(F)(F)F)cccc23)CC1
- inhibition [1]: 93% (active)
- inhibition [2]: 71%

Compound: Cc1cccc(OCc2nnc(SCC(=O)NCCc3ccccc3)o2)c1
- inhibition [1]: 92.7% (active)
- inhibition [2]: 74.5%

Compound: Cc1ccc(Nc2ccccc2N)cc1
- inhibition [1]: 99.5% (active)
- inhibition [2]: 99.1%

Compound: O=C(COc1cccc2ccccc12)c1ccc(Cl)cc1
- inhibition [1]: 17% (active)
- inhibition [2]: 36.9%

Compound: O=C(OCC#CCSc1nnc(-c2ccccc2)o1)c1ccco1
- inhibition [1]: 44% (active)
- inhibition [2]: 10.3%

Compound: COc1cc(NC(=O)c2ccc3c(c2)OCCO3)ccc1NC(=O)c1ccccc1Cl
- inhibition [1]: 2.06% (inactive)
- inhibition [2]: 9.67%

Compound: O=C1C(Cl)=C(Nc2ccccc2O)C(=O)N1c1ccc(Cl)c(Cl)c1
- inhibition [1]: 95.4% (active)
- inhibition [2]: 94.6%

Compound: COC(=O)CSc1nnc(-c2ccc(OC)c(OC)c2)o1
- inhibition [1]: 79.2% (active)
- inhibition [2]: 92.4%

Compound: CCOC(=O)CNC(=O)CSc1nc(-c2cccc(C)c2)ns1
- inhibition [1]: 56.7% (active)
- inhibition [2]: 71.3%

Compound: O=C(OCC(=O)N1CCCCC1)c1cc2ccccc2cc1O
- inhibition [1]: 47.8% (active)
- inhibition [2]: 88.2%

Compound: O=C(CC(SCc1ccco1)c1cccc([N+](=O)[O-])c1)c1ccco1 (centres undefined)
- inhibition [1]: 96.9% (active)
- inhibition [2]: 97.7%

Compound: CCC(=O)Oc1ccc(C(=O)Nc2cc3oc4ccccc4c3cc2OC)cc1
- inhibition [1]: 12% (inactive)
- inhibition [2]: 10.7%

Compound: CC(C)(C)c1cc(Cl)ccc1OCCn1ccnc1
- inhibition [1]: 90.4% (active)
- inhibition [2]: 95%

Compound: CCCCC(=O)Nc1nnc(-c2ccc(Cl)s2)o1
- inhibition [1]: 0.12% (inactive)
- inhibition [2]: 19.7%

Compound: CN(c1ccccc1)c1nc(N2CCCC2)nc(-n2ccnc2)n1
- inhibition [1]: 57.3% (active)
- inhibition [2]: 34.7%

Compound: CCOC(=O)COc1ccc(S(=O)(=O)N2CCC(C)CC2)cc1
- inhibition [1]: 72.7% (active)
- inhibition [2]: 91.2%

Compound: CCOC(=O)C=CC(=O)Nc1sc2c(c1C(=O)OC)CCC2
- inhibition [1]: 10.6% (active)
- inhibition [2]: 29.7%

Compound: Cc1ccc([N+](=O)[O-])cc1NC(=O)CN(C(=O)c1ccccc1Cl)C1CCCCC1
- inhibition [1]: 75.1% (active)
- inhibition [2]: 49.8%
